Target: AMP-activated protein kinase, AMPK (Homo sapiens) (UniProt P54646+O43741+P54619+Q9UGJ0+Q9Y478+Q13131+Q9UGI9)
Assay: AMP-dependent Kinase enzyme assay. An in vitro enzyme assay that detects ADP turnover that is directly proportional to AMPK activity. This uses naive AMPK that is activated during the assay with MK-8722
Type: functional
Design: scale not given: direction of the effect not stated beside the values
Conditions: 30 µM

Point of comparison: `c1ccc(CN2CCN(Cc3cscn3)CC2)cc1`, Percent Effect 2.52%. Against it:
- CCCS(=O)(=O)c1ncc(CN2CCC(CO)CC2)n1CC1CCCO1 (stereo not drawn) — lower, -2.25%
- CS(=O)(=O)NC1CCN(C(=O)NCCc2ccccc2F)CC1 — lower, -6.29%
- Cn1ccc(CN2CCC(CCc3ccc(O)cc3)CC2)cc1=O — higher, 43.4%
- Cc1cc(N2CCN(CCO)CC2)nc(-c2ccncc2)n1 — lower, 0.962%
- COc1c(CNC2CCN(C(C)(C)C)CC2)c(C(C)C)nn1C — lower, -6.9%
- O=C1[C@@H]2CCN(Cc3ccncc3)C[C@@H]2OCCN1c1ccccc1 — higher, 4.63%
- CC(C)c1cc(NC(=O)c2ccc(NC3CC3)nc2)[nH]n1 — higher, 111%
- CN(C)C(=O)N1C[C@@H]2CC[C@H](C1)N(Cc1ccc3nsnc3c1)C2 — lower, -8.41%
- Cc1csc(N2CCCN(Cc3noc(C)n3)CC2)n1 — lower, -4.18%
- CC(C)c1nccn1C1CCCN(C(=O)c2ccc3c(c2)OCO3)C1 (stereo not drawn) — higher, 7.64%
- Cc1nc(C)n(C2CCCN(C(=O)c3cc(C(N)=O)cs3)C2)n1 (stereo not drawn) — lower, 0.492%
- CCN1CC(C(=O)NCc2ccccc2-n2cccn2)CC1=O (stereo not drawn) — lower, 0.208%
- Cc1cnn(C2CN(CC(O)c3ccc(F)cc3)C2)c1 (stereo not drawn) — lower, -7.34%
- CC(C)CN1CCN(Cc2nc3ccccc3[nH]2)[C@H]2CS(=O)(=O)C[C@H]21 — lower, 1.86%
- OCCC1CN(C2CCC2)CCN1C1CCCC1 (stereo not drawn) — lower, -6.25%
- Cc1cc(C)c2nc(CN3CC[C@@H](O)C3)cc(O)c2c1 — lower, 0.932%
- O=C(CSc1nncs1)N1CCN(Cc2ccc(Cl)s2)CC1 — higher, 4.99%
- CC1CN(C(=O)CN(Cc2ccco2)C2CC2)CCO1 (stereo not drawn) — higher, 2.98%
- C=Cc1ccc(C(=O)N2CCCC(Nc3ccc(OC)cc3)C2)cc1 (stereo not drawn) — higher, 29%
- COCc1ncn2c1CN(C(=O)C1CC=CC1)CC2 — lower, -2.21%
- c1ccc(Cn2ccnc2CN2CCOC(Cn3cccn3)C2)cc1 (stereo not drawn) — higher, 9.54%
- CC(C)c1csc(C2CCCN(C(=O)c3ccc(=O)n(C)n3)C2)n1 (stereo not drawn) — lower, -11.4%
- Cc1csc(C2CCCCN2C(=O)CN(C)C2CC2)n1 (stereo not drawn) — lower, 0.541%
- CC(C)NC(=O)N1CCN(CC2CC2)CC2(CC(=O)N(C)C2)C1 (stereo not drawn) — higher, 3.4%
- Cc1ccc(C(=O)N2CC[C@@H]3[C@H]2CCC(=O)N3c2ccccc2)o1 — higher, 14%
- Cn1cc(CN2CCCN(C(=O)c3ccc4c(c3)COC4)CC2)cn1 — lower, -1.04%
- O=C(c1cncc(N2CCC3(CCNCC3)CC2)n1)N1CCCC1 — lower, 1.16%
- Cn1ncc2c(=O)[nH]c(CN3CCC(Cc4ccccc4)CC3)nc21 — lower, -7.07%
- O=C(NCc1cnc2n1CCN(Cc1ccsc1)CC2)C1CCC1 — lower, -0.353%
- CC(=O)c1cn(CCC(=O)N[C@H](C(=O)O)C(C)C)c2ccccc12 — higher, 3.61%
- Cc1nn(C)c(C)c1C1CCCN1C(=O)CCCn1cccn1 (stereo not drawn) — higher, 3.67%
- COc1nc2c(cc1C(=O)N1C[C@H](N)C[C@H]1C(=O)NC(C)C)CCC2 — lower, -10.6%
- OC1CCN(Cc2c(C3CCCNC3)[nH]c3ncccc23)CC1 (stereo not drawn) — higher, 11.9%
- CCN1CC2(CC1=O)CN(Cc1ccco1)CCN(C(=O)N(C)C)C2 (stereo not drawn) — lower, 1.96%
- Cc1ccc(C(CNCc2ccncc2)N2CCOCC2)s1 (stereo not drawn) — lower, -3.34%
- CCOc1ncccc1C(=O)N1CCCCC1c1nccs1 (stereo not drawn) — lower, -17.5%
- Cn1cc(CN2CC[C@@H]3[C@@H](CCC(=O)N3CCc3c[nH]cn3)C2)cn1 — lower, -4.95%
- O=C(c1cscn1)N1CCC[C@]2(C[C@H](OCC3CC3)CO2)C1 — higher, 6.38%

Target: Sialic acid-binding Ig-like lectin 9 (Homo sapiens) (UniProt Q9Y336)
Sequence (Q9Y336 whole entry): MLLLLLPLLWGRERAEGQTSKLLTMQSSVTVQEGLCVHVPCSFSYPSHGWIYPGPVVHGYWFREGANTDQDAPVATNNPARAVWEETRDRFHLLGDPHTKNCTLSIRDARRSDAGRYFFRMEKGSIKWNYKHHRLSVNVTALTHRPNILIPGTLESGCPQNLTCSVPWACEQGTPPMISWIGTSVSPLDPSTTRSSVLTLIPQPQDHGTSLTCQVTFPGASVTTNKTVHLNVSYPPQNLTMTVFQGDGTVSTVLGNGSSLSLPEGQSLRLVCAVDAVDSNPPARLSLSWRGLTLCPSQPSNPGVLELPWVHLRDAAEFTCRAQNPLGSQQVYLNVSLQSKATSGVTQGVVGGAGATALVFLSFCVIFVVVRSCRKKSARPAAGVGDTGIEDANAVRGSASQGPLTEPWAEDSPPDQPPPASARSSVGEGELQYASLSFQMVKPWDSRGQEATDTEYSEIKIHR
Assay: Hs-Siglec9 ALPHAscreen SOP 20170721
Design: scale not given: direction of the effect not stated beside the values
Conditions: 10 µM

Point of comparison: `CN(C)C(=O)N1C[C@@H]2CC[C@H](C1)N(Cc1ccc3nsnc3c1)C2`, Percent Effect -5.35%. Against it:
- CCCS(=O)(=O)c1ncc(CN2CCC(CO)CC2)n1CC1CCCO1 (stereo not drawn) — higher, -1.43%
- CS(=O)(=O)NC1CCN(C(=O)NCCc2ccccc2F)CC1 — higher, 9.26%
- Cn1ccc(CN2CCC(CCc3ccc(O)cc3)CC2)cc1=O — higher, 0.347%
- Cc1cc(N2CCN(CCO)CC2)nc(-c2ccncc2)n1 — higher, -2.69%
- COc1c(CNC2CCN(C(C)(C)C)CC2)c(C(C)C)nn1C — higher, -3.36%
- O=C1[C@@H]2CCN(Cc3ccncc3)C[C@@H]2OCCN1c1ccccc1 — higher, 0.633%
- CC(C)c1cc(NC(=O)c2ccc(NC3CC3)nc2)[nH]n1 — higher, 10.4%
- Cc1csc(N2CCCN(Cc3noc(C)n3)CC2)n1 — higher, 0.549%
- CC(C)c1nccn1C1CCCN(C(=O)c2ccc3c(c2)OCO3)C1 (stereo not drawn) — lower, -5.54%
- Cc1nc(C)n(C2CCCN(C(=O)c3cc(C(N)=O)cs3)C2)n1 (stereo not drawn) — higher, -4%
- CCN1CC(C(=O)NCc2ccccc2-n2cccn2)CC1=O (stereo not drawn) — higher, 2.02%
- Cc1cnn(C2CN(CC(O)c3ccc(F)cc3)C2)c1 (stereo not drawn) — higher, 3.97%
- CC(C)CN1CCN(Cc2nc3ccccc3[nH]2)[C@H]2CS(=O)(=O)C[C@H]21 — higher, -1.7%
- OCCC1CN(C2CCC2)CCN1C1CCCC1 (stereo not drawn) — higher, -1.98%
- Cc1cc(C)c2nc(CN3CC[C@@H](O)C3)cc(O)c2c1 — higher, 1.78%
- c1ccc(CN2CCN(Cc3cscn3)CC2)cc1 — higher, 7.55%
- O=C(CSc1nncs1)N1CCN(Cc2ccc(Cl)s2)CC1 — higher, 1.5%
- CC1CN(C(=O)CN(Cc2ccco2)C2CC2)CCO1 (stereo not drawn) — higher, -1.26%
- C=Cc1ccc(C(=O)N2CCCC(Nc3ccc(OC)cc3)C2)cc1 (stereo not drawn) — higher, 18.1%
- COCc1ncn2c1CN(C(=O)C1CC=CC1)CC2 — higher, -3.27%
- c1ccc(Cn2ccnc2CN2CCOC(Cn3cccn3)C2)cc1 (stereo not drawn) — higher, 2.25%
- CC(C)c1csc(C2CCCN(C(=O)c3ccc(=O)n(C)n3)C2)n1 (stereo not drawn) — higher, -0.23%
- Cc1csc(C2CCCCN2C(=O)CN(C)C2CC2)n1 (stereo not drawn) — higher, -1.97%
- CC(C)NC(=O)N1CCN(CC2CC2)CC2(CC(=O)N(C)C2)C1 (stereo not drawn) — lower, -6.25%
- Cc1ccc(C(=O)N2CC[C@@H]3[C@H]2CCC(=O)N3c2ccccc2)o1 — higher, -0.294%
- Cn1cc(CN2CCCN(C(=O)c3ccc4c(c3)COC4)CC2)cn1 — higher, 13.2%
- O=C(c1cncc(N2CCC3(CCNCC3)CC2)n1)N1CCCC1 — higher, 15.6%
- Cn1ncc2c(=O)[nH]c(CN3CCC(Cc4ccccc4)CC3)nc21 — higher, 0.445%
- O=C(NCc1cnc2n1CCN(Cc1ccsc1)CC2)C1CCC1 — higher, 4.49%
- CC(=O)c1cn(CCC(=O)N[C@H](C(=O)O)C(C)C)c2ccccc12 — higher, -0.198%
- Cc1nn(C)c(C)c1C1CCCN1C(=O)CCCn1cccn1 (stereo not drawn) — higher, -4.76%
- COc1nc2c(cc1C(=O)N1C[C@H](N)C[C@H]1C(=O)NC(C)C)CCC2 — higher, 9.06%
- OC1CCN(Cc2c(C3CCCNC3)[nH]c3ncccc23)CC1 (stereo not drawn) — higher, 5.12%
- CCN1CC2(CC1=O)CN(Cc1ccco1)CCN(C(=O)N(C)C)C2 (stereo not drawn) — higher, 9.02%
- Cc1ccc(C(CNCc2ccncc2)N2CCOCC2)s1 (stereo not drawn) — higher, 21.5%
- CCOc1ncccc1C(=O)N1CCCCC1c1nccs1 (stereo not drawn) — higher, 15.7%
- Cn1cc(CN2CC[C@@H]3[C@@H](CCC(=O)N3CCc3c[nH]cn3)C2)cn1 — higher, 7.16%
- O=C(c1cscn1)N1CCC[C@]2(C[C@H](OCC3CC3)CO2)C1 — higher, 4.3%
